“And” between values parts separate entries of the source, which are not always exact repeats. Identical values can stand only once. Results filed as inconclusive are left out. The source made the active and inactive calls. Unless noted, the call rests on the fitted dose curve; in most records, active means well fitted curve in the direction sought with a large enough effect in the repeat runs; inconclusive means weak or mixed curves; inactive means no such curve, though single readings can be large; an effect the other way counts as inactive or inconclusive.

The nature of assay [1]: qHTS assay to identify small molecule antagonists of the peroxisome proliferator-activated receptor delta (PPARd) signaling pathway - cell viability counter screen (AID 743213). Further: nearly all actives have a fitted effect of over 50% in size. Further: potency means the concentration at half of the fitted maximal effect. The method in brief: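 PPARd-bla HEK293H cells (3000/well) got compound plus 300 nM L165041 agonist for 17 h at 37 C. Viability in the same wells came from CellTiter-Glo luminescence after 30 min at room temperature.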
A general note: Quantitative high-throughput screening tests each substance at several concentrations.

The nature of assay [2]: qHTS assay to identify small molecule agonists of the vitamin D receptor (VDR) signaling pathway - cell viability counter screen (AID 743224). Further: nearly all actives have a fitted effect of over 50% in size. Further: potency means the concentration at half of the fitted maximal effect. The method in brief: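 VDR-bla cell line, quantitative HTS format; 16 h compound incubation (37C, 5% CO2); ATP-based CellTiter-Glo luminescence measured in the reporter assay wells.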
The nature of assay [3]: qHTS assay to identify small molecule antagonists of the farnesoid-X-receptor (FXR) signaling pathway - cell viability counter screen (AID 743221; active means well fitted cell-killing curve with a large enough effect in the repeat runs, not every such curve was filed as active; further: nearly all actives have a fitted effect of over 50% in size; further: potency means the concentration at half of the fitted maximal effect). A digest of the protocol:
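Multiplexed counter screen: viability of FXR-bla HEK 293T cells under agonist stimulation by chenodeoxycholic acid (50 uM, final) and test compound for 16 h at 37 C, measured by CellTiter-Glo luminescence in the reporter wells.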

The target in assay [4] is Vitamin D3 receptor (Homo sapiens) (UniProt P11473). The experiment in a line: qHTS assay to identify small molecule agonists of the vitamin D receptor (VDR) signaling pathway (AID 743222; calls by dose curve; further: potency means the concentration at half of the fitted maximal effect). A digest of the protocol:
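Agonist activity measured in VDR-bla reporter cells. Exposure 16 h, 37C, 5% CO2; detection by B/G FRET substrate, 2 h RT.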

For assay [5], the target named is Bile acid receptor (Homo sapiens) (UniProt Q96RI1). Nature of the assay: qHTS assay to identify small molecule agonists of the farnesoid-X-receptor (FXR) signaling pathway (AID 743220; active means well fitted activation curve with a large enough effect in the signal ratio in the repeat runs, not every such curve was filed as active; the % refers to the signal ratio). The method in brief: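 Beta-lactamase reporter under UAS control in GeneBLAzer FXR HEK 293T cells (5000/well) measured with LiveBLAzer FRET substrate after 2 h at room temperature. Compound exposure lasted 16 h at 37C.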
Bile acid receptor (Homo sapiens), sequence (Q96RI1 whole entry, looked up): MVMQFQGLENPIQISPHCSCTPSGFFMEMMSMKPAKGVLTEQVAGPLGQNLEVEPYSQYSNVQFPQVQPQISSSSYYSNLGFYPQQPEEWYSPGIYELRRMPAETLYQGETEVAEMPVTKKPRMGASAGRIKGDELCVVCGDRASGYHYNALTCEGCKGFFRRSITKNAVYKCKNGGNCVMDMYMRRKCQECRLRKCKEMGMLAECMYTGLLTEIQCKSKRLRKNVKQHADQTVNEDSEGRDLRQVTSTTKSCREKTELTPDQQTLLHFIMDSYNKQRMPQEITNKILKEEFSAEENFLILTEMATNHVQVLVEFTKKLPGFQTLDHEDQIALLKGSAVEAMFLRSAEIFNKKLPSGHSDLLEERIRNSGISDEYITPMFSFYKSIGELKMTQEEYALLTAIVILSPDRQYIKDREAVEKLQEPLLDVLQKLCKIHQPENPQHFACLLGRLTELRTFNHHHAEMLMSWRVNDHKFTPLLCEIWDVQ

For assay [6], the target named is Peroxisome proliferator-activated receptor delta (Homo sapiens) (UniProt Q03181). The experiment in a line: qHTS assay to identify small molecule antagonists of the peroxisome proliferator-activated receptor delta (PPARd) signaling pathway (AID 743215; active means well fitted inhibition curve with a large enough effect in the signal ratio in the repeat runs, not every such curve was filed as active; the % refers to the signal ratio;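 further: cells stimulated with agonist L165041 at 300 nM final during compound exposure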; further: potency means the concentration at half of the fitted maximal effect). A digest of the protocol:
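Antagonist-mode beta-lactamase reporter screen: HEK293H cells with UAS-bla under PPARd control, stimulated by 300 nM L165041 (final) alongside test compound for 17 h at 37 C, then FRET fluorescence after 2 h substrate incubation.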

The nature of assay [7]: qHTS assay to identify small molecule agonists of the farnesoid-X-receptor (FXR) signaling pathway - cell viability counter screen (AID 743218). Further: nearly all actives have a fitted effect of over 45% in size. Further: potency means the concentration at half of the fitted maximal effect. A digest of the protocol: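 In GeneBLAzer FXR-UAS-bla HEK 293T cells, compounds act for 16 h at 37 C. Cell viability is then scored in the reporter wells by CellTiter-Glo, 30 min at RT, luminescence.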
Assay [8] concerns the target Bile acid receptor (Homo sapiens) (UniProt Q96RI1). The experiment in a line: qHTS assay to identify small molecule antagonists of the farnesoid-X-receptor (FXR) signaling pathway (AID 743217; active means well fitted inhibition curve with a large enough effect in the signal ratio in the repeat runs, not every such curve was filed as active; the % refers to the signal ratio). A digest of the protocol:
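Beta-lactamase reporter under UAS control in HEK 293T cells; compound exposure 16 h at 37 °C in the presence of chenodeoxycholic acid (50 uM final); signal from B/G FRET substrate after 2 h at room temperature.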

The target in assay [9] is Vitamin D3 receptor (Homo sapiens) (UniProt P11473). The experiment in a line: qHTS assay to identify small molecule antagonists of the vitamin D receptor (VDR) signaling pathway (AID 743223; active means well fitted inhibition curve with a large enough effect in the signal ratio in the repeat runs, not every such curve was filed as active; the % refers to the signal ratio). A digest of the protocol:
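Cells carrying a VDR-driven beta-lactamase reporter (VDR-bla) were co-treated with compound and 3 nM final 1alpha,25-dihydroxyvitamin D3 for 16 h at 37C; reporter activity was measured as FRET substrate fluorescence after 2 h at room temperature.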
On the % scale 0 is the no-effect control and ±100 the full control effect.

Peroxisome proliferator-activated receptor delta (Homo sapiens), sequence (Q03181 whole entry, looked up): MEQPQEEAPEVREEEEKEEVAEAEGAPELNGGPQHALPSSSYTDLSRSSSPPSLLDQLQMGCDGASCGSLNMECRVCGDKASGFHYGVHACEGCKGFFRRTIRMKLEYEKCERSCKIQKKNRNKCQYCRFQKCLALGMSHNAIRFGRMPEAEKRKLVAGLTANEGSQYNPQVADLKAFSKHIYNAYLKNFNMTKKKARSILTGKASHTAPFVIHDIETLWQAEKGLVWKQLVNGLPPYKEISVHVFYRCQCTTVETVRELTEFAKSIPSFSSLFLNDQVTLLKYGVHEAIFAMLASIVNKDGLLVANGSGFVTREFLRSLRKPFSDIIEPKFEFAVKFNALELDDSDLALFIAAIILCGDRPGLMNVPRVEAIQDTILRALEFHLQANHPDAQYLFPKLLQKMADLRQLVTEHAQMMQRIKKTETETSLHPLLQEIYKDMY
Vitamin D3 receptor (Homo sapiens), sequence (P11473 whole entry, looked up): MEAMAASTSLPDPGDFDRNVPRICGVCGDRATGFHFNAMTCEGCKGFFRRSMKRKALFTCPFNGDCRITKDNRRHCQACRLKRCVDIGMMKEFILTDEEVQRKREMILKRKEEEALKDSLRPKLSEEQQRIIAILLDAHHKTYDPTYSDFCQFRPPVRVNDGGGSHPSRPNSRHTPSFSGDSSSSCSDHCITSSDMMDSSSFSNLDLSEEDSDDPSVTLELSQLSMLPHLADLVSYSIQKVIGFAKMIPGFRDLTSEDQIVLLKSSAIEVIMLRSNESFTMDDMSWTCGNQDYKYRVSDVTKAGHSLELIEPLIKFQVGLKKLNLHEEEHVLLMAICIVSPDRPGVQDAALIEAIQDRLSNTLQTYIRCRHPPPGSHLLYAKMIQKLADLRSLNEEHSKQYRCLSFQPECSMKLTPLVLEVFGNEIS

Take `CN(C)S(=O)(=O)N(SC(F)(Cl)Cl)c1ccccc1`: the Potency was 27.5 µM (active) in [1] and 15.5 µM (active) in assay [2].

In the case of `C=CC(=O)OCC(COC(=O)C=C)(COC(=O)C=C)COC(=O)C=C`, the Potency in [1] is 12.3 µM (active); in [3] it was 21.9 µM (active); in [2] it was 7.76 µM (active).

`COP(=O)(OC)SCn1c(=O)oc2cc(Cl)cnc21`: the Potency result in assay [1], in [3] and in [4] was “inactive” in each case.

Consider `CC(=O)[O-].CC(=O)[O-].[Hg+2]`, for which the Potency in [1] was 3.47 µM (active); in [2] it was 1.74 µM (active).

Take `CCOC(=O)C1(c2ccccc2)CCN(CCC(C#N)(c2ccccc2)c2ccccc2)CC1`: the Potency entry in [1] and in [2] was “inactive” throughout. Also, the compound was called inactive in assay [5].

In the case of `O=C(O)c1cc[c]([Hg][Cl])cc1`, the Potency result in assay [6], in [3] and in [4] was “inactive” throughout. Further, the Potency in assay [7] is 27.5 µM (active); in assay [2], 24.5 µM (active).

For `CCCCN(CCCC)C(=S)[S-].CCCCN(CCCC)C(=S)[S-].[Zn+2]`, the Potency in [1] is 12.3 µM (active); in assay [3], 13.8 µM (active); in [2], 5.49 µM (active).

With `CC(C)CC(C)Nc1ccc(Nc2ccccc2)cc1` (centres undefined), the Potency in assay [1] and in [2] was 38.3 µM (active) in each case.

With `CC(=O)[O-].CC(=O)[O-].O.O.[Cd+2]`, the Potency in assay [1] was 19.2 µM (active); in [2], 1.21 µM (active).

For `O=[N+]([O-])c1cc([N+](=O)[O-])c2ccccc2c1`, the Potency entry in [1], in [3] and in assay [2] was “inactive” each time.

On to `Clc1ccc(CSC(Cn2ccnc2)c2ccc(Cl)cc2Cl)cc1` (centres undefined), for which the Potency in [1] was 33.5 µM (active); in [2], 29.8 µM (active). Further, the Potency entry in assay [4] was “inactive”.

Turning to `CC[C@H](C)[C@H]1O[C@]2(C=C[C@@H]1C)C[C@@H]1C[C@@H](C/C=C(\C)[C@@H](O[C@H]3C[C@H](OC)[C@@H](O[C@H]4C[C@H](OC)[C@@H](O)[C@H](C)O4)[C@H](C)O3)[C@@H](C)/C=C/C=C3\CO[C@@H]4[C@H](O)C(C)=C[C@@H](C(=O)O1)[C@]34O)O2`, the Potency in assay [1] is 9.15 µM (active); in [3], 12.9 µM (active); in [2] it was 7.27 µM (active).

Regarding `S=C(SSC(=S)N1CCCCC1)N1CCCCC1`, the Potency in [1] and in assay [2] was 0.168 µM (active) throughout.

In the case of `CCCOCC(=Nc1ccc(Cl)cc1C(F)(F)F)n1ccnc1`, the Potency in assay [1] is 21.9 µM (active); in [4], 34.6 µM (active); in assay [2] it was 7.76 µM (active).

For the compound `CCCCCCCCCCCCCCC(Br)C(=O)O` (centres undefined), the Potency result in assay [6], in [8] and in [9] was “inactive” in each case. In addition, in [7], the Potency was 21.9 µM (active).

Turning to `O=C(CCl)C(Cl)Cl`, the Potency in assay [6] is 49.4 µM (active).

Take `CN(C)C1CSSSC1`: the Potency result in [1], in assay [4] and in assay [2] was “inactive” throughout.

Consider `O=c1c(C2CC(c3ccc(-c4ccc(Br)cc4)cc3)Cc3ccccc32)c(O)sc2ccccc12` (centres undefined), for which the Potency result in assay [1] and in assay [9] was “inactive” in each case.

Regarding `c1ccc2c(c1)[nH]c1cnccc12`, the Potency entry in assay [1], in [3] and in [2] was “inactive” each time.

As to `Cc1cc(C(F)(C(F)(F)F)C(F)(F)F)ccc1NC(=O)c1cccc(I)c1C(=O)NC(C)(C)CS(C)(=O)=O`, the Potency entry in assay [6], in [8], in [7] and in assay [2] was “inactive” in each case.

As for `Cc1cc(SCc2sc(-c3ccc(C(F)(F)F)c(F)c3)nc2C)ccc1OCC(=O)O`, the Potency in assay [1] was 12.3 µM (active); in [2] it was 49 µM (active). Also, in [3], the Potency result is “inactive”.

Consider `[Cd+2].[Cl-].[Cl-]`, for which the Potency in [1] is 7.83 µM (active) and 1.23 µM (active); in assay [3], 12.4 µM (active) and 19.5 µM (active); in assay [2] it was 1.75 µM (active) and 1.23 µM (active).

In the case of `O=[N+]([O-])O.O=[N+]([O-])O.[Cd]`, the Potency in [1] is 5.49 µM (active); in assay [3] it was 6.16 µM (active); in [2] it was 1.74 µM (active).

For `N#CSCSC#N`, the Potency in assay [1] is 44.6 µM (active) and 48.5 µM (active); in [2], 15.8 µM (active) and 17.2 µM (active). Moreover, in [5], the compound was classed as inactive. Further, the Potency entry in assay [4] is “inactive”.

For `CC(c1ccc(O)cc1)c1ccc(O)cc1`, the Potency entry in assay [1], in assay [3] and in assay [2] was “inactive” each time.

As to `O=C1c2ccccc2C(=O)C1C(=O)C(c1ccccc1)c1ccc(Cl)cc1` (centres undefined), the Potency entry in assay [1], in assay [3], in [4] and in assay [9] was “inactive” throughout. Further, in assay [2], the Potency is 21.9 µM (active).

In the case of `O=C/C(Cl)=C(/Cl)C(=O)O`, the Potency result in [1], in assay [3], in assay [4] and in assay [2] was “inactive” in each case.

For the compound `CCCCCCCCCCCCCCCC[n+]1ccccc1`, the Potency in assay [1] was 25.7 µM (active) and 21.9 µM (active) and 24.2 µM (active); in assay [3], 51.3 µM (active) and 43.6 µM (active) and 29.8 µM (active); in assay [2] it was 25.7 µM (active) [middle of 4 runs].

Regarding `CSCCCN=C=S`, the Potency entry in [1], in assay [3] and in assay [4] was “inactive” each time.

For `C[C@@H]1O[C@@H](O[C@H]2C[C@@H](O)[C@]3(CO)[C@H]4[C@H](O)C[C@]5(C)[C@@H](C6=CC(=O)OC6)CC[C@]5(O)[C@@H]4CC[C@]3(O)C2)[C@H](O)[C@H](O)[C@H]1O`, the Potency in [1] is 16.5 nM (active) and 133 nM (active); in assay [2] it was 16.5 nM (active) and 75 nM (active).
